PubChem BioAssay AID1159580 (chemical genetic matrix, 2015)
The whole screen tested about 5,500 compounds, of which about 2,000 (36%) were called active. About 18% were inconclusive and are not listed. Cut-off read from the data, not from the text of the source: active = normalized growth mostly below about 0.91 (no sharp cut-off); inconclusive = no clear call, values can overlap the other calls; inactive = mostly above about 0.92. The list shows a part of the results.

Test: chemical genetic growth profiling, strain panel (AID 1159580);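 note: tested at 20 µM; growth read once vehicle control cultures reached saturation at 30 °C; 1 = growth at the plate median or of vehicle wells; lower values mean less growth of the strain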
Conditions: growth OD
[1] = S. cerevisiae deletion strains, locus YHR030C, strain SLT2, active compounds read low
[2] = S. cerevisiae deletion strains, locus YHR079C, strain IRE1, active compounds read low
[3] = S. cerevisiae deletion strains, locus YJL095W, strain BCK1, active compounds read low
[4] = S. cerevisiae deletion strains, locus YJR066W, strain TOR1, active compounds read low
[5] = S. cerevisiae deletion strains, locus YLR113W, strain HOG1, active compounds read low
[6] = S. cerevisiae deletion strains, locus YNL183C, strain NPR1, active compounds read low
[7] = S. cerevisiae deletion strains, locus YOR231W, strain MKK1, active compounds read low
[8] = S. cerevisiae deletion strains, locus YPL256C, strain CLN2, active compounds read low
[9] = S. cerevisiae deletion strains, locus YDL101C, strain DUN1, active compounds read low
[10] = S. cerevisiae deletion strains, locus YGR078C, strain PAC10, active compounds read low
[11] = S. cerevisiae deletion strains, locus YJR075W, strain HOC1, active compounds read low
[12] = S. cerevisiae deletion strains, locus YMR263W, strain SAP30, active compounds read low
[13] = S. cerevisiae deletion strains, locus YMR307W, strain GAS1, active compounds read low
[14] = S. cerevisiae deletion strains, locus YNL153C, strain GIM3, active compounds read low
[15] = S. cerevisiae deletion strains, locus YNL322C, strain KRE1, active compounds read low
[16] = S. cerevisiae deletion strains, locus YPL055C, strain LGE1, active compounds read low
[17] = S. cerevisiae deletion strains, locus YPL241C, strain CIN2, active compounds read low

Measured: normalized growth

CC(O)Cn1cnc2c1c(=O)n(C)c(=O)n2C (centres undefined)
inactive: [1] 1.05 | [2] 1.07 | [3] 1.05 | [4] 0.991 | [5] 1.04 | [6] 1 | [7] 1.03 | [8] 1.04

COc1cc(NC(=O)Nc2ccc(OC(F)(F)F)cc2)cc(C(F)(F)F)c1
inactive: S. cerevisiae deletion strains, locus YAL013W, strain DEP1, active compounds read low 0.987 | S. cerevisiae deletion strains, locus YBR229C, strain ROT2, active compounds read low 0.987 | [9] 0.997 | S. cerevisiae deletion strains, locus YDL134C, strain PPH21, active compounds read low 1.01 | S. cerevisiae deletion strains, locus YDR150W, strain NUM1, active compounds read low 0.971 | S. cerevisiae deletion strains, locus YEL061C, strain CIN8, active compounds read low 0.961 | [10] 0.984 | [1] 0.895 | S. cerevisiae deletion strains, locus YHR087W, strain rtc3, active compounds read low 0.984 | S. cerevisiae deletion strains, locus YJL187C, strain SWE1, active compounds read low 1.01 | S. cerevisiae deletion strains, locus YJR043C, strain POL32, active compounds read low 0.999 | [11] 1 | S. cerevisiae deletion strains, locus YLR039C, strain RIC1, active compounds read low 0.895 | S. cerevisiae deletion strains, locus YLR058C, strain SHM2 (second series), active compounds read low 1 | S. cerevisiae deletion strains, locus YLR085C, strain ARP6, active compounds read low 0.951 | S. cerevisiae deletion strains, locus YLR262C, strain YPT6, active compounds read low 0.968 | S. cerevisiae deletion strains, locus YML094W, strain GIM5, active compounds read low 0.919 | S. cerevisiae deletion strains, locus YMR219W, strain ESC1, active compounds read low 1.02 | [12] 0.991 | [13] 0.864 | [14] 0.987 | S. cerevisiae deletion strains, locus YNL298W, strain CLA4 (second series), active compounds read low 0.923 | [15] 1.01 | S. cerevisiae deletion strains, locus YNR030W, strain Alg12, active compounds read low 0.935 | S. cerevisiae deletion strains, locus YOL006C, strain TOP1, active compounds read low 0.996 | [16] 0.928 | [17] 0.893 | S. cerevisiae deletion strains, locus YPR135W, strain CTF4, active compounds read low 1 | S. cerevisiae strains, strain wild type, active compounds read low 1.01

O=C(Nc1ccc(OC(F)(F)F)cc1)Nc1cncc(C(F)(F)F)c1
active: [1] 0.822 | [5] 0.739 | [8] 0.763
inactive: S. cerevisiae deletion strains, locus YAR019C, strain CDC15, active compounds read low 0.987 | S. cerevisiae deletion strains, locus YBL105C, strain PKC1, active compounds read low 0.995 | S. cerevisiae deletion strains, locus YBR135W, strain CKS1, active compounds read low 0.989 | S. cerevisiae deletion strains, locus YBR136W, strain MEC1, active compounds read low 0.994 | S. cerevisiae deletion strains, locus YBR160W, strain CDC28, active compounds read low 0.993 | S. cerevisiae deletion strains, locus YDL017W, strain CDC7, active compounds read low 0.995 | S. cerevisiae deletion strains, locus YDL028C, strain MPS1, active compounds read low 0.991 | [9] 1.01 | S. cerevisiae deletion strains, locus YDL108W, strain KIN28, active compounds read low 0.988 | S. cerevisiae deletion strains, locus YDL132W, strain cdc53, active compounds read low 0.995 | S. cerevisiae deletion strains, locus YDL214C, strain PRR2, active compounds read low 0.913 | S. cerevisiae deletion strains, locus YDR052C, strain DBF4, active compounds read low 0.989 | S. cerevisiae deletion strains, locus YDR054C, strain cdc34, active compounds read low 0.996 | S. cerevisiae deletion strains, locus YDR226W, strain ADK1, active compounds read low 0.991 | S. cerevisiae deletion strains, locus YDR477W, strain SNF1, active compounds read low 0.943 | S. cerevisiae deletion strains, locus YER123W, strain YCK3, active compounds read low 0.884 | S. cerevisiae deletion strains, locus YER133W, strain GLC7, active compounds read low 0.93 | S. cerevisiae deletion strains, locus YFL009W, strain cdc4, active compounds read low 0.982 | S. cerevisiae deletion strains, locus YFL029C, strain CAK1, active compounds read low 0.991 | S. cerevisiae deletion strains, locus YFR003C, strain YPI1, active compounds read low 0.999 | S. cerevisiae deletion strains, locus YFR019W, strain FAB1, active compounds read low 0.911 | S. cerevisiae deletion strains, locus YFR028C, strain CDC14, active compounds read low 0.986 | S. cerevisiae deletion strains, locus YGR040W, strain KSS1, active compounds read low 0.941 | S. cerevisiae deletion strains, locus YGR052W, strain FMP48, active compounds read low 0.929 | S. cerevisiae deletion strains, locus YGR092W, strain DBF2, active compounds read low 0.919 | [2] 0.824 | S. cerevisiae deletion strains, locus YHR082C, strain KSP1, active compounds read low 0.968 | S. cerevisiae deletion strains, locus YHR205W, strain SCH9, active compounds read low 0.888 | S. cerevisiae deletion strains, locus YIL147C, strain SLN1, active compounds read low 0.996 | [3] 0.877 | S. cerevisiae deletion strains, locus YJL128C, strain PBS2, active compounds read low 0.951 | S. cerevisiae deletion strains, locus YJL157C, strain FAR1, active compounds read low 0.923 | S. cerevisiae deletion strains, locus YJR016C, strain ILV3, active compounds read low 0.994 | S. cerevisiae deletion strains, locus YJR066W, strain TOR1 (second series), active compounds read low 0.88 | [4] 0.942 | S. cerevisiae deletion strains, locus YKL048C, strain ELM1, active compounds read low 0.964 | S. cerevisiae deletion strains, locus YKL067W, strain YNK1, active compounds read low 0.916 | S. cerevisiae deletion strains, locus YKL101W, strain HSL1, active compounds read low 0.905 | S. cerevisiae deletion strains, locus YKL193C, strain SDS22, active compounds read low 0.996 | S. cerevisiae deletion strains, locus YKL203C, strain TOR2, active compounds read low 0.964 | S. cerevisiae deletion strains, locus YLR133W, strain CKI1, active compounds read low 0.91 | S. cerevisiae deletion strains, locus YLR403W, strain SFP1, active compounds read low 0.945 | S. cerevisiae deletion strains, locus YML070W, strain DAK1, active compounds read low 0.89 | S. cerevisiae deletion strains, locus YMR001C, strain CDC5, active compounds read low 0.998 | S. cerevisiae deletion strains, locus YMR205C, strain PFK2 (second series), active compounds read low 0.927 | S. cerevisiae deletion strains, locus YMR277W, strain FCP1, active compounds read low 0.992 | S. cerevisiae deletion strains, locus YNL006W, strain LST8, active compounds read low 0.99 | S. cerevisiae deletion strains, locus YNL020C, strain ARK1, active compounds read low 0.914 | S. cerevisiae deletion strains, locus YNL161W, strain CBK1, active compounds read low 0.971 | [6] 0.915 | S. cerevisiae deletion strains, locus YNL207W, strain RIO2, active compounds read low 0.985 | S. cerevisiae deletion strains, locus YNL222W, strain SSU72, active compounds read low 0.994 | S. cerevisiae deletion strains, locus YNL307C, strain MCK1 (second series), active compounds read low 0.886 | S. cerevisiae deletion strains, locus YOL078W, strain AVO1, active compounds read low 0.993 | S. cerevisiae deletion strains, locus YOL136C, strain PFK27, active compounds read low 0.882 | S. cerevisiae deletion strains, locus YOR061W, strain CKA2, active compounds read low 0.952 | S. cerevisiae deletion strains, locus YOR119C, strain RIO1, active compounds read low 0.995 | [7] 0.865 | S. cerevisiae deletion strains, locus YOR329C, strain SCD5, active compounds read low 0.994 | S. cerevisiae deletion strains, locus YPL031C, strain PHO85, active compounds read low 0.921 | S. cerevisiae deletion strains, locus YPL153C, strain RAD53, active compounds read low 0.928 | S. cerevisiae deletion strains, locus YPL204W, strain HRR25, active compounds read low 0.892 | S. cerevisiae deletion strains, locus YPL209C, strain IPL1, active compounds read low 0.998 | S. cerevisiae deletion strains, locus YPR025C, strain CCL1, active compounds read low 0.994 | S. cerevisiae deletion strains, locus YPR106W, strain ISR1, active compounds read low 0.982 | S. cerevisiae deletion strains, locus YPR111W, strain DBF20, active compounds read low 0.969 | S. cerevisiae deletion strains, strain NNK1, active compounds read low 0.978 | S. cerevisiae deletion strains, strain TSCII, active compounds read low 0.983

CNCCNS(=O)(=O)c1cccc2cnccc12
inactive: S. cerevisiae deletion strains, locus YAL040C, strain CLN3, active compounds read low 1 | S. cerevisiae deletion strains, locus YCL061C, strain MRC1 (second series), active compounds read low 1 | S. cerevisiae deletion strains, locus YDR363W, strain ESC2, active compounds read low 1.03 | S. cerevisiae deletion strains, locus YER002W, strain NOP16, active compounds read low 1 | [10] 1.02 | [11] 1.01 | [12] 0.998 | [13] 1 | [14] 1.01 | S. cerevisiae deletion strains, locus YNL175C, strain NOP13, active compounds read low 1.01 | S. cerevisiae deletion strains, locus YNL197C, strain WHI3, active compounds read low 1.04 | S. cerevisiae deletion strains, locus YNL224C, strain SQS1, active compounds read low 1 | [15] 1.02 | S. cerevisiae deletion strains, locus YOR083W, strain WHI5 (second series), active compounds read low 1 | [16] 1.01 | [17] 0.999
